In the library only some 13% were active in any assay of this set; here they are far more common.
Pf growth 48h: P. falciparum growth inhibition at 48 hours (one generation) | AID 504832 | P. falciparum luciferase growth in erythrocytes, 48 h | actives 5.9% (n = 310,000) | Potency, µM (top dose mostly 28.7 µM), for inactives: at the top dose activity change, negative = inhibition, hits mostly inhibitors; also: potency is read from the fitted curve at half-maximal effect
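Compounds are pin-transferred into medium, infected erythrocytes (2% hematocrit, 0.1% parasitemia final) are added, and plates sit one parasite generation at 37 C in 5% CO2. Detection reagent is then added and luminescence measured.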
HCMV antiviral: inhibitors of human cytomegalovirus | activity change, negative = inhibition, % at 57.5 µM | HFF cells, HCMV-luciferase reporter, 72 h; stronger effect = lower value | AID 1259415 | actives 4.5% (n = 410,000); in the data active = activity change below about -60%; inconclusive = no clear call, values can overlap the other calls; inactive = above about -39%
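Cell-based, HFFs, 1000 cells/well, 16 h 37C; cpds in DMSO + HCMV-luc, MOI 1 PFU/cell; 72 h 37C; OneGlo luminescence after 5 min RT; norm. to buffer vs Salinomycin 10uM.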
Pf growth 96h: P. falciparum growth inhibition at 96 hours | Potency, µM (series often up to 28.7 µM), inactives show top-dose activity change, negative = inhibition, hits mostly inhibitors | actives 6.9% (n = 320,000) | P. falciparum luciferase reporter growth, 96 h; also: potency is read from the fitted curve at half-maximal effect
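Parasite growth measured via integrated firefly luciferase reporter in P. falciparum. Infected erythrocytes at 2% hematocrit, 0.05% parasitemia final were treated 96 hours at 37 C under 5% CO2, and luminescence was read.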
HCV inh: HCV inhibition; AID 651820; actives 3.4% (n = 340,000); Huh7.5.1 HCVcc-Cre infection, luciferase reporter, 44 h; Potency, µM (series often up to 41.8 µM), for inactives: top-dose activity change, negative = inhibition, usual class: inhibitors; also: potency is read from the fitted curve at half-maximal effect
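Seed cells (1,000/well) for 4 h; treat with compound and infect with HCVcc-Cre, moi about 0.5. Incubate 44 h, then detect luciferase activity.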
Numbers without * were called inactive; ? = inconclusive; . = not tested or not shown; ! = not active in a repeat; [ ] = remark or other dose. Unless noted, calls follow the shape of the dose curve; as a rule, active = well fitted inhibition curve with a large enough effect; inconclusive = small, poorly fitted or top-dose-only effect, or another doubt; inactive = no such curve, though single readings can be large or run the other way. % is scaled to controls: 0 for no effect and ±100 for the full control effect.

SMILES | Pf growth 48h | HCMV antiviral | Pf growth 96h | HCV inh
O=C(CN1CCN(S(=O)(=O)c2cc(Cl)ccc2Cl)CC1)Nc1cccc(F)c1 | . | -19 | . | .
Cc1ccc(C(=O)CC(=O)c2cc(Cl)ccc2O)cc1 | ? | ? | . | 13µM*
O=C(CCCCCC(=O)N(CCO)CCO)N(CCO)CCO | 13µM* | -39 | . | 0%
C#CC[N+](C)(C)CCCCCCCCC | 3.7µM* | -95* | ? | ?
CC(=O)Nc1cccc(Oc2cc(C#N)c(C#N)cc2N2CCCCCC2)c1 | ? | -87* | 3% | ?
COc1cccc(Nc2nc3ccc(C(=O)c4ccccc4)cc3n3c(C)nnc23)c1 | . | -2 | . | .
O=C(Cc1ccc(Cl)cc1Cl)Nc1ccncc1 | ? | -66* | ? | 8.9µM*
CCOC(=O)c1ccc(N2C(=O)c3n[nH]c(-c4cccs4)c3C2c2cccc(F)c2)cc1 (stereo unspecified) | . | 5 | . | .
COc1cc2[nH]c(=O)n(Cc3ccccc3Cl)c(=O)c2cc1OC | -4% | 0 | 4.7µM* | -16%
O=C(COc1ccc(F)cc1)Nc1ccc(Cl)c(-c2nc3ccccc3[nH]2)c1 | . | -31 | . | .
CCC1CCCCN1CC(O)Cn1c2ccccc2n2c(=O)cc(C)c(C#N)c12 (stereo unspecified) | ? | -37 | 4.7µM* | ?
CCn1c(=O)n(CC)c2cc(N3CCCCC3)c(NC(=O)Nc3ccccc3Cl)cc21 | . | -39 | . | .
O=C(CC(Nc1ccccc1)c1ccc(F)cc1)c1ccccc1 (stereo unspecified) | 10% | -15 | 2.6µM* | 1%
Oc1c(Br)cc2oc3c(c2c1CNCc1ccccc1)CCCC3 | . | 11 | 0.29µM* | -24%
Cc1ccc2c(c1)N(CC(=O)NCCCN1CCN(C)CC1)C(=O)CO2 | 32% | -69* | 18% | 15%
Cc1cccc(CCNC(=O)C2CCC(CNc3c(N4CCCC4)c(=O)c3=O)CC2)c1 (stereo unspecified) | . | -12 | 9.3µM* | -2%
CCc1ccc(OCC(=O)NC(NC(=S)Nc2ccc(Cl)cc2)C(Cl)(Cl)Cl)cc1 (stereo unspecified) | ? | -34 | 13µM* | ?
CC(C)CC(COCc1ccc(F)cc1)N1CCN(C(=O)c2cccc(C(F)(F)F)c2)CCC1=O (stereo unspecified) | ? | 11 | 13µM* | -8%
Cc1c(Cl)cccc1NC(=O)CCCn1nc(C)c2sc3ccccc3c2c1=O | . | 28 | . | .
O=C(O)c1ccc2c(c1)C(=O)N([C@H](Cc1ccc(F)cc1)C(=O)O)C2=O | ? | . | 19% | .
Cc1cccc(NC(=O)Cn2c(=O)n(CCC(=O)N3CCc4ccccc4C3)c(=O)c3ccccc32)c1 | . | -2 | . | .
COc1ccc(-n2c(SCC(=O)Nc3cc(C)on3)nc3c([nH]c4ccccc43)c2=O)cc1OC | 10µM* | 16 | 6.6µM* | .
O=C(CSc1nnc(CCc2nc3ccccc3[nH]2)n1-c1ccccc1)NCc1ccco1 | -15% | 16 | ? | 4%
COc1ccc(C)cc1NC(=O)C(c1ccccc1)N1CCN(CC(=O)NC2CC2)CC1 (stereo unspecified) | 2.3µM* | -6 | 2.1µM* | -25%
COc1ccc(/C(C)=N\Nc2nc(-c3ccccc3)cc(=O)[nH]2)cc1 | 0.93µM* | 14 | 0.59µM* | ?
SMILES | Pf growth 48h | HCMV antiviral | Pf growth 96h | HCV inh
COc1ccc2c3c(n(C)c2c1)[C@@H](CO)N(C(=O)NC1CCCCC1)CC31CCN(C)CC1 | . | -32 | . | .
CCc1ccc(C(=O)COC(=O)C(Cc2c[nH]c3ccccc23)NC(=O)c2ccc(Br)cc2)cc1 (stereo unspecified) | . | 24 | . | .
CN1/C(=C\C(=O)CSc2cccc[n+]2[O-])C(C)(C)c2ccccc21 | -24% | -16 | 3.3µM* | ?
CN(C)CC/C=C1/c2ccccc2Sc2c(O)cc(Cl)cc21 | ? | -22 | 0.83µM* | ?
Cc1c2cnn(CC(=O)N3CCC4(CC3)OCCO4)c(=O)c2c(C)n1Cc1ccccc1F | 3% | -13 | 0.01µM* | -17%
O=C(N/N=C/c1cc([N+](=O)[O-])ccc1O)c1ccncc1 | 8.3µM* | 37 | ? | -12%
O=C(Nc1ccc(F)cc1)c1sc2cc(C(F)(F)F)cnc2c1-c1cccs1 | . | -33 | ? | -24%
O=S(=O)(Nc1cc(Sc2cccc3cccnc23)c(O)c2ccccc12)c1ccc(F)cc1 | 2.6µM* | -100* | 7% | 11µM*
COc1ccc(CCNC(=O)c2ccc3nc(-c4ccco4)c(-c4ccco4)nc3c2)cc1OC | ? | . | . | 2.8µM*
CCN(C(=O)CN1C(=O)COc2ccc(S(=O)(=O)N3CCOCC3)cc21)c1cccc(C)c1 | . | 79 | . | .
Cc1cccc(NC2=C/C(=N/S(=O)(=O)c3cccs3)c3ccccc3C2=O)c1 | 0.52µM* | 62 | -9% | 2.8µM*
COc1cccc(NC(=S)N(CCCN2CCOCC2)Cc2cn(C)c3ccccc23)c1 | -22% | -78* | ? | ?
O=C(NC(C(=O)c1ccccc1)N1CCOCC1)c1cccs1 (stereo unspecified) | 76% | 127 | 12µM* | 16%
CSc1ccc(CCNC(=O)CN2C(=O)COc3ccc(S(=O)(=O)N4CCCCCC4)cc32)cc1 | . | -17 | . | .
Cn1cc(C(=O)O)c(=O)c2cc(S(=O)(=O)N3CCCCC3)ccc21 | . | 53 | . | .
CCn1cc(C(=O)NCCCOC(C)C)c(=O)c2cc(S(=O)(=O)N3CCC(C)CC3)ccc21 | ? | 0 | 1µM* | 5%
CSc1ccc(CCNC(=O)c2ccc(-n3c(C)cc4c3CCCC4)cc2)cc1 | . | -98* | . | .
Cc1ccc(O)c(NC(=O)c2onc(C)c2Cl)c1 | 12µM* | 156 | -8% | -5%
COC(=O)C1=C(C)N(C(C)C)C(=O)C1(NC(=O)c1ccccc1OC)C(F)(F)F (stereo unspecified) | . | 4 | . | .
N#CC1=C(N)NC(SCC(=O)c2ccc(Cl)cc2)=C(C#N)C12CCCC2 | ? | 1 | . | ?
CCOC(=O)c1c(C)[nH]c(CCC(=O)NC(C)c2ccccc2)c1C (stereo unspecified) | . | 14 | . | .
CCOC(=O)c1ccc(-c2ccc3[nH]c4ccccc4c(=O)c3c2)cc1F | ? | -4 | 5.2µM* | 11%
O=C(NCc1ccccc1)[C@@H]1CCCN1C(=O)[C@@H]1CCCN1C(=O)c1cccs1 | . | 3 | . | .
Cc1cccc(NC(=O)c2nc[nH]c2C(=O)NCCCNC(=O)c2[nH]cnc2C(=O)Nc2cccc(C)c2)c1 | . | 5 | . | -7%
CN1C(=S)N(c2ccccc2)C(=O)/C1=C/c1cccs1 | -5% | 0 | -16% | 4%
SMILES | Pf growth 48h | HCMV antiviral | Pf growth 96h | HCV inh
CCc1ccc(-c2nn(CC(=O)Nc3ccccc3C)c3c2cnc2ccc(C)cc23)cc1 | . | -3 | . | .
CCOC(=O)c1cc(-c2ccccc2)n(CCC(=O)N2CCN(c3ccc(OC)cc3)CC2)c1C | ? | -20 | -28% | ?
CCOC(=O)CSc1nc2ccc(NC(=O)c3ccccc3F)cc2s1 | . | 10 | . | .
Cc1ccc(CC(=O)NCc2nc(-c3cccc(C)c3)no2)cc1 | . | 17 | . | .
CC(=O)c1c(N2CCCC2)[nH]c(-c2ccccc2)nc1=S | . | -23 | ? | 22µM*
Cc1c(NC(=O)c2cc([N+](=O)[O-])ccc2N2CCOCC2)cccc1-c1nc2ccccc2o1 | . | -21 | . | .
